# Source: PubChem BioAssay
# Peg3 prom inh: Peg3 promoter-driven luciferase inhibitors, primary screen, cell-based, HeLa, luciferase luminescence | actives 1.7% (n = 360,000) | HeLa PEG-Prom luciferase reporter, overnight | AID 588405, 2011 | inhibition, % at 20 µM;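 active means inhibition of at least 50% at 20 µM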
# TWEAK-Fn14 inh: inhibitors of TWEAK-Fn14 signaling, primary screen, luciferase reporter cells, uHTS; TWEAK-stimulated Fn14 reporter cells, luciferase luminescence, 8 h; inhibition, % at 10 µM; actives 2% (n = 360,000); AID 1159606, 2016; in the data active means inhibition above about 50%
# HIF-2a inh: HIF-2a reporter inhibitors, primary screen, luminescence, 786-0 RCC cells; 786-0 RCC cells HIF-2a reporter, luciferase luminescence, overnight; inhibition, % at 18.8 µM; actives 0.72% (n = 360,000);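 active means inhibition of the luminescence signal of 40% or more relative to plate controls, in a single-dose primary screen at 18.75 µM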
# TROY signal inh: inhibitors of TROY-driven NF-kB signaling, primary screen, Q293 LMP1-TROYcd cells, NF-kB luciferase, uHTS; actives 0.98% (n = 360,000); AID 1347056, 2019; Q293 LMP1-TROYcd NF-kB luciferase reporter, 4 h; inhibition, % at 10 µM;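 active means compounds whose plate-normalised and pattern-corrected inhibition of the luciferase reporter signal at the single screening dose is 50% or more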
# KKLEB tox: cytotoxicity in KKLEB CF airway cells, primary screen, cytotoxicity control for CF NF-kB inhibitor project, cell-based, uHTS, fluorescence assay plates; KKLEB CF airway cells viability, ATPlite luminescence, overnight; hits give low values; cells stimulated with P. aeruginosa culture filtrate; activity change (cytotoxicity), % at 5 µM; actives 0.36% (n = 360,000);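 active means corrected activity change at or below -50% at 5 µM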
# CF NFkB inh: inhibitors of PAF-induced NF-kB signaling, primary screen, cell-based, GFP fluorescence, uHTS. KKLEB NF-kB-GFP reporter, GFP fluorescence overnight. inhibition, % at 5 µM. actives 0.86% (n = 360,000);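 active means at least 50% inhibition at 5 µM, scaled per plate between neutral and stimulator controls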;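 further: PAF is a Pseudomonas aeruginosa culture filtrate used as stimulus; plate controls were PAF-stimulated DMSO wells for no effect and unstimulated DMSO wells for full effect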
# Mdm2 MdmX conf: retested Mdm2-MdmX interaction blockers, confirmation, cell-based, luminescence, single concentration, set 2; shares compounds with HIF-2a inh; SaOS-2 split-luciferase Mdm2/MdmX complementation; inhibition, % at 8 µM; actives 99% (n = 740); AID 504601, 2011;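 active means mean inhibition of the luminescence signal across two replicates at or above 26 percent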
# HIF-2a inh conf: HIF-2a reporter inhibitor retest, confirmation, luminescence, 786-0 RCC cells. shares compounds with HIF-2a inh. HIF-2a luciferase reporter luminescence, overnight. inhibition, % at 18.8 µM. actives 56% (n = 1,800);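 active means mean inhibition across four replicates of at least 40 percent at the single tested concentration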
# HIF-1a counter: HIF-1a luciferase reporter signal reduction – MiaPaCa-2 cells, single concentration, counter-screen for HIF-2a inhibitor project, confirmation. shares compounds with HIF-2a inh. MiaPaCa-2 HIF-1a luciferase reporter, desferoxamine, overnight. inhibition, % at 18.8 µM. actives 72% (n = 1,800). AID 651589, 2012;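 active means mean inhibition of the reporter signal across four replicates at the single tested dose of 50% or more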
# The depositor's hits bear a star; nt = no result shown. An excerpt weighted towards active compounds, which were near 4% of everything screened.
SMILES,Peg3 prom inh,TWEAK-Fn14 inh,HIF-2a inh,TROY signal inh,KKLEB tox,CF NFkB inh,others
CC1(C)C(C(=O)N2CCN(c3ccc(Cl)cc3)CC2)C1(C)C,-3,0,-22,21,-1,11,
Cc1ccc(-c2cc(-c3ccc(C)cc3)[n+](-c3ccc(C(=O)O)cc3)c(-c3ccc(C)cc3)c2)cc1,-14,0,2,5,-7,-4,
CCc1ccc(N2C(=O)NC(=O)C(CCc3ccncc3)(CCc3ccncc3)C2=O)cc1,9,0,8,-4,1,6,
Cc1cccc(C)c1-n1nnnc1C(c1cccs1)N1CCC(n2c(=O)[nH]c3ccccc32)CC1 (stereo unspecified),29,32,9,34,-8,0,
O=C(COC(=O)Cc1ccccc1)Nc1nnc(-c2ccccc2)o1,3,-1,5,5,-1,-27,
CCCC[C@@H](C)C[C@@H](C)C(=O)N(C)[C@@H](CC(C)C)C(=O)N[C@H](C(=O)N(C)[C@H](C(=O)N1C[C@@H](O)C[C@H]1C(=O)N1C(=O)C=C[C@@H]1C)C(C)C)C(C)OC(C)=O (stereo partly specified),92*,51*,53*,-22,-88*,84*,Mdm2 MdmX conf=100*
CN(C)C(=O)O/N=C(\N)COc1ccc(C(C)(C)C)cc1,107*,-55,60*,-30,-6,5,Mdm2 MdmX conf=103*;HIF-2a inh conf=-76;HIF-1a counter=-45
CCOC(=O)[C@]12Cc3cc(C)ccc3[C@H]1N(CCC(=O)OC)C(=O)c1ccccc12,nt,18,25,21,nt,nt,
CSCCC(c1nnnn1-c1c(C)cccc1C)N1CCC(n2c(=O)[nH]c3ccccc32)CC1 (stereo unspecified),18,38,-5,36,-26,37,
C/C(=N\N1CCCCCC1)c1c(O)n(-c2ccccc2C)c(=O)[nH]c1=O,8,14,17,1,-8,2,
CC(=O)O[C@H]1C[C@@H]2OC3C=C(C)CCC3(C)[C@@]1(C)[C@@]21CO1 (stereo partly specified),96*,97*,48*,78*,-19,90*,HIF-2a inh conf=64*;HIF-1a counter=102*
CC(C)(O)C(=O)Nc1ccc([N+](=O)[O-])c(C(F)(F)F)c1,-8,-6,0,-4,8,7,
COc1cc(/C=N/n2cnnc2)ccc1OC(=O)N(C)C,5,8,7,10,20,2,
CCCCCN1C(=O)c2cc(OC)ccc2[C@@]2(C(=O)OCC)Cc3cc(OC)ccc3[C@@H]12,nt,62*,81*,36,nt,nt,HIF-2a inh conf=92*;HIF-1a counter=106*
O=C(O)C1C2c3ccccc3C(=O)C1(C(=O)O)c1ccccc12 (stereo unspecified),2,-8,1,-2,10,-12,
O=C1CC(=O)N(c2ccccc2)C(=O)N1c1ccccc1,-10,7,-8,-62,8,24,
CC(C)(C)n1nnnc1C(c1ccccc1)N1CCC2(CC1)C(=O)NCN2c1ccccc1 (stereo unspecified),20,7,18,13,-23,-7,
CC1CCC/C=C/C2CC(O)CC2C(O)/C=C/C(=O)O1 (stereo unspecified),60*,76*,46*,-54,-60*,79*,Mdm2 MdmX conf=103*;HIF-2a inh conf=34;HIF-1a counter=78*
COC(=O)C1=C(c2ccccc2)C[C@@H]2CC[C@H]1N2C(=O)N1CCOCC1,9,-11,8,6,-2,-2,
